Experiment [1] addresses Ribosomal protein S6 kinase alpha-6 (Homo sapiens) (UniProt Q9UK32). The settings on record: at 1 µM.
In experiment [2] the target is T1, Serine/threonine-protein kinase Sgk1 (Homo sapiens) (UniProt O00141).
T1 sequence (whole entry): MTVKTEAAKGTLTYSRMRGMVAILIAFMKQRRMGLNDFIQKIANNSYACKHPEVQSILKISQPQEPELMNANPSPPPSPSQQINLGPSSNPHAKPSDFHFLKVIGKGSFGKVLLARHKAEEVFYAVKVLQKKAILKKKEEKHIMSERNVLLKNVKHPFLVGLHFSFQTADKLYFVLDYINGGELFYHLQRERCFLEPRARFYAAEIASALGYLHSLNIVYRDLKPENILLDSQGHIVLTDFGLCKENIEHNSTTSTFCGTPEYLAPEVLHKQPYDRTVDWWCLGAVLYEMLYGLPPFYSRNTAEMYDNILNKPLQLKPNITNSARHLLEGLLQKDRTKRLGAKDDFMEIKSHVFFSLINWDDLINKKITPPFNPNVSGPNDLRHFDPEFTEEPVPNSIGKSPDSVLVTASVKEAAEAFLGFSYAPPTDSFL
The note with it: at 0.1 µM.

For experiment [3], the target named is T1, Serine/threonine-protein kinase Sgk1 (Homo sapiens). The settings on record: at 1 µM.
In experiment [4] the target is T2, Serine/threonine-protein kinase Sgk2 (Homo sapiens) (UniProt Q9HBY8).
T2 sequence (whole entry): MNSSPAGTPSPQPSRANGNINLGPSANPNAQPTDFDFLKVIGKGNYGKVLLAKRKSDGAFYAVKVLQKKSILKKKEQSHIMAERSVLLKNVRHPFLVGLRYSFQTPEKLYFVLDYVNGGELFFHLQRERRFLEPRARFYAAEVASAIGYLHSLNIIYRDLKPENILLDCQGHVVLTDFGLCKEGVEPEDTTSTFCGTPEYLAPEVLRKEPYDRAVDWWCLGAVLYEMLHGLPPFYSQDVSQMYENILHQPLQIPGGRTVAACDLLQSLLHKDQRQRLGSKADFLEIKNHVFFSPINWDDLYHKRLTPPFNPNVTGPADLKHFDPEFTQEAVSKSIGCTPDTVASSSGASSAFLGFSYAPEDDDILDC
The note with it: at 0.1 µM.

Experiment [5] addresses T2, Serine/threonine-protein kinase Sgk2 (Homo sapiens). The settings on record: at 1 µM.
For experiment [6], the target named is T3, Serine/threonine-protein kinase Sgk3 (Homo sapiens) (UniProt Q96BR1).
T3 sequence (whole entry): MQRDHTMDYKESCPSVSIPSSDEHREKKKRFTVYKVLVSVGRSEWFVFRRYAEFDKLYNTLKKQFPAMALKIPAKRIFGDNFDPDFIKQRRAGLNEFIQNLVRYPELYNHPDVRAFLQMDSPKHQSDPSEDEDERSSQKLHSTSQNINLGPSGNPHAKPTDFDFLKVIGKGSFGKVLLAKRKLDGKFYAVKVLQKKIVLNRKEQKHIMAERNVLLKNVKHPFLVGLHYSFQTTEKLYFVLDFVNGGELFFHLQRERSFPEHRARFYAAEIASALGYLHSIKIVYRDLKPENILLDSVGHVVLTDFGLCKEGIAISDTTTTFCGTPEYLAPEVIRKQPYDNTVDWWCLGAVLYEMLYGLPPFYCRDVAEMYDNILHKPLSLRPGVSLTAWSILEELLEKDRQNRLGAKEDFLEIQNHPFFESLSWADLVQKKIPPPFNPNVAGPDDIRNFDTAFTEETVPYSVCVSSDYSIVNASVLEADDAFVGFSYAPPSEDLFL
The note with it: at 0.1 µM.

In experiment [7] the target is T3, Serine/threonine-protein kinase Sgk3 (Homo sapiens). The settings on record: at 1 µM.
The target of experiment [8] is 5'-AMP-activated protein kinase catalytic subunit alpha-1 (Homo sapiens) (UniProt Q13131). The note with it: at 0.1 µM.
For experiment [9] the target is unchanged. The settings on record: at 1 µM.
Experiment [10] addresses 5'-AMP-activated protein kinase catalytic subunit alpha-2 (Homo sapiens) (UniProt P54646). The note with it: at 0.1 µM.
The target is the same in experiment [11]. The settings on record: at 1 µM.
Experiment [12] concerns the target T4, NUAK family SNF1-like kinase 1 (Homo sapiens) (UniProt O60285).
T4 sequence (whole entry): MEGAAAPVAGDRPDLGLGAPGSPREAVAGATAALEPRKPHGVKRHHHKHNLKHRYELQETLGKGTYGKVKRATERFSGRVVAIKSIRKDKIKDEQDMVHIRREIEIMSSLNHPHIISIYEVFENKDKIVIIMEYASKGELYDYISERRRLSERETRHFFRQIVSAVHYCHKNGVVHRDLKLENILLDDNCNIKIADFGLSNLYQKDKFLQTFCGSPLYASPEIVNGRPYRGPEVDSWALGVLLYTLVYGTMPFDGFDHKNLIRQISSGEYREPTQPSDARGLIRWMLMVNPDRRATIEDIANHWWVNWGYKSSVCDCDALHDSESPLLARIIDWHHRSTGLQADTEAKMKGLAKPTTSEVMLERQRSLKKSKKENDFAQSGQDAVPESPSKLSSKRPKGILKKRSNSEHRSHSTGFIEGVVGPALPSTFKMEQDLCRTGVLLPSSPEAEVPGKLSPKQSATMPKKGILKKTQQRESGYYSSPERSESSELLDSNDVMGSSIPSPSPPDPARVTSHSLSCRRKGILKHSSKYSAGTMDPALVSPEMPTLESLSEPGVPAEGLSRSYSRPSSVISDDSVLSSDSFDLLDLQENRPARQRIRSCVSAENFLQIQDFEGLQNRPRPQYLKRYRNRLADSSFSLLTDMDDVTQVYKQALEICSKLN
The note with it: at 0.1 µM.

Experiment [13] has as its target T4, NUAK family SNF1-like kinase 1 (Homo sapiens). The settings on record: at 1 µM.
In experiment [14] the target is T5, Serine/threonine-protein kinase BRSK1 (Homo sapiens) (UniProt Q8TDC3).
T5 sequence (whole entry): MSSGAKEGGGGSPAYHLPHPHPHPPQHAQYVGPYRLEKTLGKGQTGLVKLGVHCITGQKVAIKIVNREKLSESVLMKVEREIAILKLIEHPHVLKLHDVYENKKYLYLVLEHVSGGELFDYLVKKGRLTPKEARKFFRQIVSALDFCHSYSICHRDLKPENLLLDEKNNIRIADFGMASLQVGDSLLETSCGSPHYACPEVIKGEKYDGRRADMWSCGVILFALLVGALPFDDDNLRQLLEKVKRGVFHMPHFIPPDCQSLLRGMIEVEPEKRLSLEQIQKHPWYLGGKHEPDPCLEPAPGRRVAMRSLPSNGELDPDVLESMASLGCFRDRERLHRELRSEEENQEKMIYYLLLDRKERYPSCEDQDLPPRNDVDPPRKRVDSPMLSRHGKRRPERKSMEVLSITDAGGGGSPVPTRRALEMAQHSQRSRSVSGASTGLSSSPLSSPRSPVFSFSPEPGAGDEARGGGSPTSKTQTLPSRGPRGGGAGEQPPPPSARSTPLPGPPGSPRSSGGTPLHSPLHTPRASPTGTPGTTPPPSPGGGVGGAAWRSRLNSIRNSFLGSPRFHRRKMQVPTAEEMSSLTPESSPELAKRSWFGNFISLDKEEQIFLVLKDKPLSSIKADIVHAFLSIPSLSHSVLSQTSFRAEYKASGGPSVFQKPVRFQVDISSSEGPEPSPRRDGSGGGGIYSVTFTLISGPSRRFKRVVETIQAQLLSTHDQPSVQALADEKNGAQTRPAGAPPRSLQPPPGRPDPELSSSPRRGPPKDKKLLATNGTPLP
The settings on record: at 0.1 µM.

Experiment [15] concerns the target T5, Serine/threonine-protein kinase BRSK1 (Homo sapiens). The note with it: at 1 µM.
Experiment [16] has as its target T6, Serine/threonine-protein kinase BRSK2 (Homo sapiens) (UniProt Q8IWQ3).
T6 sequence (whole entry): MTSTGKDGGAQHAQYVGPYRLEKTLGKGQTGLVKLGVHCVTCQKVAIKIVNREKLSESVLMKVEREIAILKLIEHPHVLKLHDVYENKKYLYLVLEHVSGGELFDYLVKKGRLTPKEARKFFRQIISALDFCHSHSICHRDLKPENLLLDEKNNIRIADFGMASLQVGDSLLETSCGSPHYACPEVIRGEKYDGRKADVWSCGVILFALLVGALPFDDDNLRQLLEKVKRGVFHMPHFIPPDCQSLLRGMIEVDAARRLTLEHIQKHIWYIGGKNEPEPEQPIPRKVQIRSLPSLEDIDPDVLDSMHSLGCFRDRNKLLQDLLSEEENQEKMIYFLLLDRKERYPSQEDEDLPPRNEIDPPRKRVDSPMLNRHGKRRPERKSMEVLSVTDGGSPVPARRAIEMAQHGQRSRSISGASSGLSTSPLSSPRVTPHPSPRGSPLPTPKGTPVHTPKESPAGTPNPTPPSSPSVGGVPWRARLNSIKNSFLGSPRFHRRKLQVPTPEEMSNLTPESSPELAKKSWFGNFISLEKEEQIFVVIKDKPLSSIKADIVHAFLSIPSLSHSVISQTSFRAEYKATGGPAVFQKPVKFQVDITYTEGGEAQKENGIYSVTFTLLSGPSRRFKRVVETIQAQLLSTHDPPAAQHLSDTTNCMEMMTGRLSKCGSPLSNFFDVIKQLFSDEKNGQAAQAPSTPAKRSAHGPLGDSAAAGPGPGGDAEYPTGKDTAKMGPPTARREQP
The settings on record: at 0.1 µM.

Experiment [17] deals with T6, Serine/threonine-protein kinase BRSK2 (Homo sapiens). The settings on record: at 1 µM.
Experiment [18] concerns the target Calcium/calmodulin-dependent protein kinase type 1D (Homo sapiens) (UniProt Q8IU85). The note with it: at 0.1 µM.
The target is the same in experiment [19]. The note with it: at 1 µM.
Experiment [20] has as its target Calcium/calmodulin-dependent protein kinase type II subunit alpha (Homo sapiens) (UniProt Q9UQM7). The settings on record: at 0.1 µM.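 Also: reported values are averages (mean inhibition of CAMK2A).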

SMILES strings stand for the structures.

Calcium/calmodulin-dependent protein kinase type 1D (Homo sapiens), sequence (Q8IU85 whole entry, looked up): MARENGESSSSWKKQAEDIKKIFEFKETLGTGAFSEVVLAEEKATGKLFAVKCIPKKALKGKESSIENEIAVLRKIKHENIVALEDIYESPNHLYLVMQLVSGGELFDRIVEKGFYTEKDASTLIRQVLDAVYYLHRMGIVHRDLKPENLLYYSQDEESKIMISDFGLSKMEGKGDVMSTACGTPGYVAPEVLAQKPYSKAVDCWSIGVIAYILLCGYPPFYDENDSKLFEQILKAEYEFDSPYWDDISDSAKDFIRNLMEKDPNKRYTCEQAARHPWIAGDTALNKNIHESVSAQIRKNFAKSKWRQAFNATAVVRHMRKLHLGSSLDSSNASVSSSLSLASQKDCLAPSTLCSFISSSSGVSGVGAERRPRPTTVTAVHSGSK
Calcium/calmodulin-dependent protein kinase type II subunit alpha (Homo sapiens), sequence (Q9UQM7 whole entry): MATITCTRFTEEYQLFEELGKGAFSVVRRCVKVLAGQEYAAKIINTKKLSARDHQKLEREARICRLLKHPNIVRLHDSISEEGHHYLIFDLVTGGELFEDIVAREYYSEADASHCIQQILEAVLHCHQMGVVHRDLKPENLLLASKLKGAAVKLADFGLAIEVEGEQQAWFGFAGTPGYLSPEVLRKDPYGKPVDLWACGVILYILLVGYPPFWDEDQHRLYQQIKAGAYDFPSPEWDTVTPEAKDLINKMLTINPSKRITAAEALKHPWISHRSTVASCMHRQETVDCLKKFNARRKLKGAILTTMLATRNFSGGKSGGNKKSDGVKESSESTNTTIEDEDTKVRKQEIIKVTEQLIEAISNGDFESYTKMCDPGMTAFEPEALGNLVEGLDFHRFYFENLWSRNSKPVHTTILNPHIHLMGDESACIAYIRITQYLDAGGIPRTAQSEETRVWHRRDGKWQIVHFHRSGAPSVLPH
Ribosomal protein S6 kinase alpha-6 (Homo sapiens), sequence (Q9UK32 whole entry): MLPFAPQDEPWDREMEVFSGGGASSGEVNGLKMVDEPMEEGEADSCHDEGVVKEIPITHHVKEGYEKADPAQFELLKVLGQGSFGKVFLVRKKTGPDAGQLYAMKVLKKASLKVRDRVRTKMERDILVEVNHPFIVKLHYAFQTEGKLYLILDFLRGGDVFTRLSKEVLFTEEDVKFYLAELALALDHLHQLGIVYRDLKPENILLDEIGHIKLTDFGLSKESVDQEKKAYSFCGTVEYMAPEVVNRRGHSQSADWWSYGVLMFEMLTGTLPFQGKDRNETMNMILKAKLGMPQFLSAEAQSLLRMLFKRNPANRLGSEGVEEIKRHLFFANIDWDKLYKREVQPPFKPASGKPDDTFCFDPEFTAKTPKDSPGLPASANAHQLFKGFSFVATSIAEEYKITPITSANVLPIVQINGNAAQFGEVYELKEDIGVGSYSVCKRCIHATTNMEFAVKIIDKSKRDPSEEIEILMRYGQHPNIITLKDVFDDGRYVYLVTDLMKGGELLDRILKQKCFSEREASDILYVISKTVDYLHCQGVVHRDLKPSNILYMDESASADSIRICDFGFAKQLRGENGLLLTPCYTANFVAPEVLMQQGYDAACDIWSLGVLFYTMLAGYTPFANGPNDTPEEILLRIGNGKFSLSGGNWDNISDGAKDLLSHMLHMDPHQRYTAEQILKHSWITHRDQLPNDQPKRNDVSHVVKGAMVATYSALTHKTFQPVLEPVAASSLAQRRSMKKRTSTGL
5'-AMP-activated protein kinase catalytic subunit alpha-2 (Homo sapiens), sequence (P54646 whole entry, looked up): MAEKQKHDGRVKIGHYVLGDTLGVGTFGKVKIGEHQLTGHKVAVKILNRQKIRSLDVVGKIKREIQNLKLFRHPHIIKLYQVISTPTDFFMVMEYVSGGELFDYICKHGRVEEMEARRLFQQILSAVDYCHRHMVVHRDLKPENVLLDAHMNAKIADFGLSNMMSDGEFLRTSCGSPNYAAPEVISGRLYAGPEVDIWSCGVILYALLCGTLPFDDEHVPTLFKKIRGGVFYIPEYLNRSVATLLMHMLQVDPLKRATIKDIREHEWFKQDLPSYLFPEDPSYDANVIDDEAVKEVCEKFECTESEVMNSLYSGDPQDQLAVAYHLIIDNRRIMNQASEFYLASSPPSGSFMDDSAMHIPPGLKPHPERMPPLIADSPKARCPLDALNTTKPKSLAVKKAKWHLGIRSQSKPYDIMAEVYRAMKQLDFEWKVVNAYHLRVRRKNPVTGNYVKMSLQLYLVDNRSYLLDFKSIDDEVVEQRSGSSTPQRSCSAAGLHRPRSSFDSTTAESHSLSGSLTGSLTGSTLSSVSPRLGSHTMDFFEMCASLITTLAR
5'-AMP-activated protein kinase catalytic subunit alpha-1 (Homo sapiens), sequence (Q13131 whole entry, looked up): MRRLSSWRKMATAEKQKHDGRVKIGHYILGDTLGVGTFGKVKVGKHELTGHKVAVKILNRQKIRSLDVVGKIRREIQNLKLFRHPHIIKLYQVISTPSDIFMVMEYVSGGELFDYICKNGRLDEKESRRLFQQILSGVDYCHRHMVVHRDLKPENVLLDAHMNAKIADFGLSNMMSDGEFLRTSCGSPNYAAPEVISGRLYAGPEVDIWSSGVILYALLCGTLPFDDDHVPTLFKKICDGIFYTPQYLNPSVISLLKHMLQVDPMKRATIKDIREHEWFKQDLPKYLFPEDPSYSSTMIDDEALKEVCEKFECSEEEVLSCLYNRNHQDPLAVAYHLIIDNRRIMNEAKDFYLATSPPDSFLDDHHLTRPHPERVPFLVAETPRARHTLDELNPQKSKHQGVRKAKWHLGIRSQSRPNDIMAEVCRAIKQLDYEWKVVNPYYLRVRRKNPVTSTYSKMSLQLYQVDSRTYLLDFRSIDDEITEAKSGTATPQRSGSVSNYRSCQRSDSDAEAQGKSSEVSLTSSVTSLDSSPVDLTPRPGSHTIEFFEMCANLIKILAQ

As usually defined, the inhibition is the change of the read-out against control, counted positive when it falls. In the case of `NC(=O)c1sc(-n2cnc3ccc(C(F)(F)F)cc32)cc1OCc1ccccc1Br`, the inhibition in [1] was 2.19%; in [2], 3.07%; in experiment [3], 4.04%; in [4] it was -0.91%; in experiment [5] it was 3.21%; in [6], 3.83%. For the same compound, the inhibition in [7] was 4.65%; in [8] it was 2.58%; in experiment [9], 4.41%; in experiment [10], 3.14%; in experiment [11], 3.78%; in [12], -0.18%. Also, the inhibition was 3.82% in [13]; 0.06% in [14]; 1.03% in [15]; 2.41% in [16]; 4.25% in experiment [17]; -0.93% in experiment [18]. The inhibition in experiment [19] was found to be 0.69%; in experiment [20], 1.87%.

On to `CC(=O)Nc1cccc(C#Cc2cncnc2Nc2ccc(OCc3cccc(F)c3)c(Cl)c2)c1`, for which the inhibition was 1.39% in [1]; 3.01% in experiment [2]; 2.43% in experiment [3]; -0.35% in experiment [4]; 2.06% in [5]; 2.61% in experiment [6]. In addition, the inhibition in [7] was -0.92%; in experiment [8] it was 1.72%; in [9], -0.52%; in experiment [10], 2.44%; in experiment [11] it was 2.19%; in [12], 1.95%. The inhibition in experiment [13] stood at 7.23%; in [14], 2.55%; in experiment [15], 1.82%; in [16] it was 1.34%; in experiment [17], 0.36%; in [18], 2.97%. For the same compound, the inhibition in experiment [19] amounted to 3.77%; in [20], 4.42%.

Consider `CC(C)(CO)CNC(=O)c1ccc2c(c1)/C(=N/Nc1ccc(S(N)(=O)=O)cc1)C(=O)N2`, for which the inhibition in [1] is 9.45%; in experiment [2], 0.94%; in experiment [3], 8.72%; in [4], 0.65%; in experiment [5], 3.3%; in experiment [6], -2.66%. Moreover, the inhibition in experiment [7] came out at 3.04%; in [8], 26%; in experiment [9], 72.3%; in [10], 6.91%; in experiment [11], 33.7%; in [12], 19.7%. In addition, the inhibition in experiment [13] came out at 58.6%; in experiment [14] it was 6.46%; in experiment [15], 37.7%; in experiment [16], 11.6%; in experiment [17], 52.2%; in [18], 0.39%. The inhibition was 1.92% in experiment [19] and -0.2% in experiment [20].

Source of the values: ChEMBL document CHEMBL1961873, “Compounds: GSK PKIS; Assays: Nanosyn kinase panel” (2012).
